# Source: PubChem BioAssay AID504834 (National Center for Advancing Translational Sciences (NCATS), 2011)
# Screen size: about 320,000 compounds; about 22,000 (6.9%) were called active. Not shown: some 27% with an inconclusive outcome. Calls follow the shape of the dose curve; as a rule, active = well fitted inhibition curve with a large enough effect; inconclusive = small, poorly fitted or top-dose-only effect, or another doubt; inactive = no such curve, though single readings can be large or run the other way. Shown is part of a subset that was picked to be rich in actives. Entries that show only a call come without a potency.
# Assay: Primary qHTS for delayed death inhibitors of the malarial parasite plastid, 96 hour incubation
# Conditions: P. falciparum luciferase reporter growth; series mostly up to 28.7 µM
# Procedure, shortened: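 96 h incubation, 37 C, 5% CO2, of luciferase-reporter P. falciparum-infected RBCs (2% hematocrit, 0.05% parasitemia final) with test compounds; endpoint luminescence.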
# Potency is read from the fitted curve at half-maximal effect.
row,SMILES,Potency
1,O=C(/C=C/Nc1ccc(S(=O)(=O)Nc2cnc3ccccc3n2)cc1)c1cccnc1,inactive
2,Nc1cc(N2CCCCCC2)c2nonc2c1[N+](=O)[O-],inactive
3,O=C(NCc1cc(C(F)(F)F)cc(C(F)(F)F)c1)C1CC(c2cccc(F)c2)=NO1 (stereo not given),inactive
4,CCOc1cc(CN2CCCC(CO)(Cc3ccc(F)cc3F)C2)ccc1OC (stereo not given),inactive
5,Cc1ccc(C(=O)N2CCCC(c3ccccc3)=N2)cc1,inactive
6,CCN(C(=O)COc1ccc(C(=O)c2ccccc2)cc1)c1ccccc1,11.7 µM (active)
7,Clc1ccc(CN2CCCCCC2)cc1Cl,11.7 µM (active)
8,N#C/C(=C\c1ccc(-c2cccc([N+](=O)[O-])c2)o1)C(=O)NCCN1CCOCC1,10.4 µM (active)
9,CCOc1ccc(OCc2ccc(C(=O)N(C)c3ccccc3)o2)cc1,inactive
10,CCC(CC)c1nnc(NC(=O)/C=C/c2ccco2)s1,inactive
11,CCn1cc(C(=O)NCCO)c(=O)c2cc(F)c(N3CCN(C)CC3)cc21,inactive
12,O=C(CSc1nnnn1-c1ccc2c(c1)CCC2)Nc1ccc2c(c1)OCCO2,10.4 µM (active)
13,Cc1ccccc1NC(=O)Cn1c(=O)n(CC2CCCO2)c(=O)c2ccccc21 (stereo not given),2.33 µM (active)
14,Cc1cc(NS(=O)(=O)c2ccc(NC(=O)c3cccnc3)cc2)nc(C)n1,inactive
15,CCCCn1c(SCC(=O)N2CCOCC2)nc2c1c(=O)n(C)c(=O)n2C,11.7 µM (active)
16,CCOc1ccc(NC(=O)N(CC(C)C)CC(C)C)cc1,inactive
17,Cc1ccnc(NC(=O)CNC(=O)c2ccccc2)c1,inactive
18,Cc1noc(NS(=O)(=O)c2ccc(NC(=O)c3oc4ccc(F)cc4c3C)cc2)c1C,inactive
19,COc1nc(Oc2ccc(=O)n(C)n2)nc(N(C)C)n1,3.7 µM (active)
20,COc1ccccc1C1CCN(C(=S)Nc2ccc(Br)cc2)CC1,inactive
21,Cc1ccnc(NS(=O)(=O)c2ccc(NC(=O)c3ccc(S(=O)(=O)N4CCOCC4)cc3)cc2)n1,inactive
22,FC(F)(F)c1ccnc(Oc2ccc(C3=NCCS3)cc2)c1,inactive

row,SMILES,Potency
1,CCOc1cc(C(C(=O)NCC2CCCO2)N(C(=O)Cn2nnc3ccccc32)c2cccc(OC)c2)ccc1O (stereo not given),inactive
2,Cc1ccc2[nH]c3c(=O)n(Cc4ccccn4)cnc3c2c1,inactive
3,OC(c1nc2ccc(F)cc2[nH]1)C(O)c1nc2ccc(F)cc2[nH]1 (stereo not given),inactive
4,O=[N+]([O-])c1ccc(O)c(/C=N/Nc2ccccc2[N+](=O)[O-])c1,inactive
5,O=c1[nH]c(N2CCOCC2)nc2ccccc12,inactive
6,O=C(COC(=O)Cc1ccc(F)cc1)Nc1cc(S(=O)(=O)N2CCOCC2)ccc1N1CCCC1,inactive
7,Oc1ccc(/C=N/Nc2nc(-c3ccccc3F)nc3ccccc23)c(O)c1,11.7 µM (active)
8,Cc1ccc2nc(-c3ccc(Br)cc3)cn2c1,inactive
9,O=C(CN1CCN(C2CCS(=O)(=O)C2)CC1)N1N=C(c2ccc(Cl)cc2)CC1c1ccco1 (stereo not given),inactive
10,CC(=O)c1c(C)[nH]c(C(=O)N2CCN(S(=O)(=O)c3ccc(F)c(F)c3)CC2)c1C,inactive
11,Cc1c(CNCCc2ccccc2)c(C(=O)O)c(C)n1-c1ccccc1,inactive
12,COc1cccc(C(=O)Nc2nnc(S(=O)(=O)N3CCCCC3)s2)c1,inactive
13,CCOC(=O)Cc1csc(SCC(=O)Nc2ccc(C)cc2F)n1,inactive
14,COCCn1c(CN(Cc2ccccc2)Cc2ccccc2)nc2c1c(=O)n(C)c(=O)n2C,2.94 µM (active)
15,Cc1ccc(S(=O)(=O)N2CCN(C(=O)c3cccs3)CC2)cc1,inactive
16,O=C(NCc1ccccc1)c1onc(CSc2nc3ccccc3[nH]2)c1C(=O)NCc1ccccc1,1.85 µM (active)
17,CCn1cnc2scc(-c3ccc(C)c(C)c3)c2c1=O,inactive
18,COCCCNC(=O)Cc1ccc(-n2c(C)nc3cccnc32)cc1,inactive
19,O=C(CCl)Nc1cccc(CP(=O)(c2ccccc2)c2ccccc2)c1,6.57 µM (active)
20,COc1cccc(OC)c1C(=O)N1CCN(Cc2cccnc2)CC1,inactive
21,Cc1cc(C)cc(NC(=O)N(C)Cc2ccccc2)c1,inactive
22,CC12C(=O)N(c3ccccc3)C(=O)C1C(c1ccccc1)N1CCCN12 (stereo not given),inactive

row,SMILES,Potency
1,CCOC(=O)c1c(C)[nH]c(C(=O)OCC(=O)N2CCCC2=O)c1C,inactive
2,S=C1Nc2cc(Cl)ccc2Sc2ccccc21,inactive
3,Cc1ccc(C(CNC(=O)Nc2ccccc2)N2CCN(C)CC2)cc1 (stereo not given),inactive
4,CC(C)(C)c1ccc(Cn2nnc3c(=O)[nH]c(C4CCCN(C(=O)c5ccco5)C4)nc32)cc1 (stereo not given),inactive
5,CCOC(=O)CSc1nc2c(c(=O)n(Cc3ccccc3Cl)c(=O)n2C)n1C,inactive
6,Cc1nnc(NC(=O)Nc2ccc(Cl)c(Cl)c2)s1,inactive
7,NS(=O)(=O)c1ccccc1NC(=O)c1c(O)c2ccccc2[nH]c1=O,inactive
8,CCN(CC(=O)Nc1c(F)cccc1F)C(=O)c1ccc(Sc2nncn2C)c([N+](=O)[O-])c1,inactive
9,COc1ccccc1C(=O)NC(=O)COC(=O)c1ccco1,inactive
10,COc1ccc(NC(=O)CCC(=O)Nc2cc(OC)c(NC(=O)c3ccco3)cc2OC)c(OC)c1,inactive
11,O=C(Nc1cccc(Cl)c1)c1cc(S(=O)(=O)N2CCCCC2)c[nH]1,inactive
12,Cc1cccc(NC(=O)c2cccc(C(F)(F)F)c2)c1,inactive
13,COc1ccc(S(=O)(=O)N2CCOCC2)cc1NC(=O)CSc1cc(C)ccc1C,7.38 µM (active)
14,CS(=O)(=O)c1ccc(Cl)c(NC(=O)COC(=O)c2cccc(S(=O)(=O)N3CCCC3)c2)c1,inactive
15,Cc1ccc(/C=C/C(=O)OCC(=O)Nc2cccnc2Cl)cc1,inactive
16,COc1ccccc1CSc1nc2ccccc2[nH]1,inactive
17,Cn1c(N)c(C(=O)COC(=O)COc2ccc(Cl)cc2)c(=O)n(C)c1=O,inactive
18,O=C1c2ccccc2NC(c2ccccc2O)N1NS(=O)(=O)c1ccccc1 (stereo not given),inactive
19,CC(C)(O)c1ccccc1CC[C@H](SCC1(CC(=O)O)CC1)c1cccc(/C=C/c2ccc3ccc(Cl)cc3n2)c1,inactive
20,C[C@@H](NC(=O)[C@@H]1Cc2ccccc2CN1)C(=O)NC1CCCC1,inactive
21,COc1ccccc1N1CCN(C(=O)c2ccc(NC3=NC4CS(=O)(=O)CC4S3)cc2)CC1 (stereo not given),10.4 µM (active)
